Source: the OligoGym collection

Target: PALM2-AKAP2
Assay: pooled miR-30 sensor sort-seq; sequence = guide strand
Details: shRNA
Further: reference of the scale not given here.

In order of falling sensor-assay potency score (higher = more potent):
1. TTGTTCTTTCTCATGCTCGTCA  0.379
2. TTAGTCAGTGGCTTGTCTGAGT  0.113
3. TTGAATGGCATTCTGCACCAGG  -0.555
4. TTGATTTGCTTGTAACATGTTT  -0.674

Target: PAQR4
Assay: as above
Details: shRNA

In order of falling sensor-assay potency score (higher = more potent):
1. TTTATTGATGTCATCCAGGGTC  0.153
2. TCGTTGTGCAGGTAGAAGAGGC  -0.773
3. TTCGTTGTGCAGGTAGAAGAGG  -0.851
4. AAAGAGGTGATAGAGCACGGAG  -0.892
5. TTGGTGGCACATAAAGAGGTGA  -0.895
6. TATTGAACTGCAGGTGCGGCGG  -0.944
7. TTATTGAACTGCAGGTGCGGCG  -1.14
8. GAACTTATTGAACTGCAGGTGC  -1.19
9. TTGAACTGCAGGTGCGGCGGCG  -1.22
10. TAGAAGAGGCTGCGCAGGCAGC  -1.34
11. TAGAGCACGGAGCCTGCAGGGG  -1.54
12. TAGCAGGGCAGGGAGCCTGGAG  -1.85

Target: PAQR6
Assay: as above
Details: shRNA

In order of rising sensor-assay potency score (higher = more potent):
1. TCGTTGGTCATCTGGAAGGAGC  -1.68
2. TGAGGACACAGTCCAAAGCCGA  -1.67
3. TAGGTTCCCAGCTGCAGCCAAG  -1.67
4. TAGGCGAAGGCTCCTGTGCGGA  -1.44
5. AAAGAGTGGGAGGTTGTCGAAC  -1.08
6. TTGTCGAACAGGAATGGATAGG  -0.865
7. TGTGAAAGCAGCAATAATGAGT  -0.688
8. TCTATAGGCAAATAGCTGCTGG  -0.274
9. TAATGAGTAGGTTCCCAGCTGC  -0.176
10. TGTAATCAAAGCGTCCTGGTGC  0.2
11. TTGGTCATCTGGAAGGAGCTGA  0.592

Target: PARN
Assay: as above
Details: shRNA

In order of rising sensor-assay potency score (higher = more potent):
1. TAGCTTTCTGCATATTTGCTGG  -0.898
2. TTCATGACAGCCTACAACCGTG  -0.783
3. TAAACTTCTTTTGATCCTCAGG  -0.665
4. TTGACATCTGGTGAGGATCTAT  -0.282
5. TTTAGTATCCAAGAGTCTGGGG  -0.201
6. TAGAAGTTAAATGACTTCGTTA  -0.166
7. TTCTTCTTCATCTACTTTGCTG  -0.0536
8. TTTCTCTTTCCTACTGTGCTGG  0.101
9. TAGGCTGCAAGTCTGGTCCTTC  0.109
10. TTTATTAAAATCAAATCCCTGG  0.307
11. TAAGCTTCTGATACCTCTCTTC  0.34
12. ATACATAGGACAGAGCTCCTGC  0.763
